Assay outcomes from PubChem BioAssay.
Hits are enriched below; roughly 1.2% of the tested compounds scored in any of these assays.
Sa ugtP lethal – compounds lethal to S. aureus RN4220 ugtP deletion mutant | OD600 growth, 16 h | growth inhibition, % (no concentration beside the values) | 0.54% of 330,000 active | AID 1259309; in the data active means growth inhibition above about 68%;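 further: plate controls were untreated wells for no effect and antibiotic for full effect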
BJeLR viability – kills HRASV12-expressing BJeLR cells; BJeLR (HRASV12) viability, CellTiter-Glo ATP luminescence, 48 h; inhibition, % (concentration not given with the values); 0.17% of 300,000 active; in the data active means inhibition above about 50%
RN4220 kill – kills Staphylococcus aureus RN4220. S. aureus RN4220 growth, OD600, 16 h. inhibition, % (test concentration not listed). 0.33% of 330,000 active; in the data active means inhibition above about 85%;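 further: plate controls were untreated cells for no effect and reference antibiotic for full effect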
PriA SSB inh – K. pneumoniae PriA-SSBct interaction inhibition | AID 1272365 | inhibition, % at 33 µM | 0.6% of 430,000 active | AlphaScreen SSBct-PriA binding, biotinylated peptide; in the data active means inhibition mostly above about 37%, no sharp cut-off; inactive means mostly below about 20%;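 further: plate controls were negative control peptide for no effect and reference peptide for full effect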
MazEF act – MazEF (E. coli) toxin RNase activation; FAM/BHQ RNA-DNA oligo cleavage fluorescence, 5 h; activation, % at 20 µM; 0.32% of 350,000 active; in the data active means activation above about 50%
Target sequence (P0AE70 whole entry, looked up): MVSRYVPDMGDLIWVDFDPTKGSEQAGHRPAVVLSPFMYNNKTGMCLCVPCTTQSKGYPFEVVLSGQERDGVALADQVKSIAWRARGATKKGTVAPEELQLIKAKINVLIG
* hit, by the source's call.

For O=C(c1ccsc1)N1CCC(c2ccc3c(c2)OCO3)C1 (stereo unspecified) the results were PriA SSB inh 5.
For C[C@]12c3[nH]c4cc(-c5ccco5)ccc4c3CCN1C(=O)[C@@H](CC(=O)NCC13CC4CC(CC(C4)C1)C3)C[C@@H]2C(=O)N1CCOCC1 the results were Sa ugtP lethal -12, RN4220 kill -1, PriA SSB inh 2 and MazEF act 4.
`N#Cc1c(NC(=S)NC(=O)c2ccccc2)sc2c1CCC2` gave BJeLR viability 10, PriA SSB inh -3 and MazEF act 17.
Screening Oc1cc(Nc2cccnc2)cc2cccnc12 returned Sa ugtP lethal 12, RN4220 kill 17, PriA SSB inh 89* and MazEF act 8.
`Oc1ccc(CN2CCN(Cc3ccccc3)CC2)c2cccnc12` gave Sa ugtP lethal 2, BJeLR viability -16, RN4220 kill 6, PriA SSB inh 103* and MazEF act -1.
`O=C(O)c1cccc2c1Oc1ccccc1S2(=O)=O` gave Sa ugtP lethal 5, RN4220 kill 3, PriA SSB inh -12 and MazEF act 4.
`O=C(COc1ccc(F)cc1)Nc1nc(-c2ccccn2)cs1` gave Sa ugtP lethal -5, BJeLR viability -10, RN4220 kill 6, PriA SSB inh 58* and MazEF act 8.
c1ccc(CSc2ccc(-c3ccccn3)nn2)nc1 was read as Sa ugtP lethal -3, BJeLR viability -36, RN4220 kill 2, PriA SSB inh 89* and MazEF act 1.
Screening O=C(CSc1ccc(-c2ccccn2)nn1)Nc1nccs1 returned Sa ugtP lethal 11, BJeLR viability 0, RN4220 kill 5, PriA SSB inh -13 and MazEF act 3.
For O=S1(=O)CCOCC(CC2CCCCC2)N1Cc1cccc(C(F)(F)F)c1 (stereo unspecified) the results were Sa ugtP lethal 8 and RN4220 kill 7.
Screening CCCCOCCCn1c(NS(=O)(=O)c2ccc(F)cc2)c(S(=O)(=O)c2ccc(C)cc2)c2nc3ccccc3nc21 returned PriA SSB inh 67*.
`CSc1ccccc1C(=O)Nc1nc(-c2ccccn2)cs1` gave PriA SSB inh 106*.
Screening O=C(NCCCSc1ccccc1)c1cc(Cl)ccc1O returned Sa ugtP lethal 89*, BJeLR viability -2, RN4220 kill 93*, PriA SSB inh -32 and MazEF act -6.
`COc1cc(C=NNC(=O)c2cc(-c3c(C)nn(-c4ccccc4)c3C)n[nH]2)ccc1O` gave Sa ugtP lethal 95*, RN4220 kill 62 and PriA SSB inh 2.
Cc1ccc(NCCN(C)C)c2c(=O)c3cc(O)ccc3sc12 was read as PriA SSB inh 62* and MazEF act -24.
Cc1ccc(NCSc2ccc(Cl)cc2)cc1 was read as Sa ugtP lethal 6, RN4220 kill 4, PriA SSB inh -1 and MazEF act -6.
`CCCN1CCCc2cc(CCNC(=O)c3cccc(OC)c3OC)ccc21` gave PriA SSB inh 24.
Cc1ccc(S(=O)(=O)CCC(=O)Nc2nc3c(s2)CCCC3)cc1 was read as Sa ugtP lethal 3, BJeLR viability -2, RN4220 kill 13, PriA SSB inh 2 and MazEF act -3.
Screening CC1(C)CC[C@]2(C(=O)O)CC[C@]3(C)C(=CC[C@@H]4[C@@]5(C)CC[C@H](O)C(C)(C)[C@@H]5CC[C@]43C)[C@@H]2C1 returned PriA SSB inh -13 and MazEF act -8.
Screening COc1ccccc1NC(=O)c1ccc(NC(=O)Cc2n[nH]c(=O)c3ccccc23)cc1 returned Sa ugtP lethal 7, BJeLR viability 12, RN4220 kill 1, PriA SSB inh -2 and MazEF act 72*.
CNC[C@H](Cc1ccccc1)NC[C@@H](Cc1cccc2ccccc12)NCCc1ccc(C)cc1 was read as BJeLR viability 5, PriA SSB inh 7 and MazEF act -18.
For C=CCn1c(SCC(=O)N(C(C)CC)C2CCS(=O)(=O)C2)nc2ccccc2c1=O (stereo unspecified) the results were Sa ugtP lethal 11, RN4220 kill 3, PriA SSB inh 6 and MazEF act 8.
`COc1ccc(-c2nn(-c3ccccc3)cc2C(=O)NN=Cc2ccc([N+](=O)[O-])o2)cc1` gave Sa ugtP lethal 100*, RN4220 kill 97* and PriA SSB inh -11.
`CCCCCCc1ccc(O)c2ncccc12` gave PriA SSB inh 60.
